Compounds with a hit are over-represented: about 1.3% of the library has one in this group of screens.
Efflux pump inh = antifungal efflux pump inhibition, Nile Red retention | S. cerevisiae Candida pump triplex | inhibition, % at 10 µM | 330,000 tested, 0.44% active | AID 485275;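 active = plate passing quality check with inhibition over a set limit, or well fluorescence over plate mean plus 4 SD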;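 also: Nile Red retained in pooled yeast measured as flow cytometry median fluorescence; 0% = buffer negative control and 100% = Enniatin B positive control; higher means more Nile Red kept so more efflux inhibition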
LAP4-GFP MLPCN = modulators of TOR pathway LAP4-GFP in S. cerevisiae. S. cerevisiae LAP4-GFP multiplex, flow cytometry GFP, 3 h; median GFP as percent of DMSO wells. GFP response vs DMSO, % at 10 µM. 320,000 tested, 0.34% active;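 active = GFP response vs DMSO above a set limit, about the screen mean plus 3 SD, cut at about 150% in these data; inconclusive = under 70 cell events counted for the yeast strain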
AGP1-GFP MLPCN = modulators of TOR pathway AGP1-GFP in S. cerevisiae; S. cerevisiae AGP1-GFP multiplex flow cytometry, 3 h; GFP as percent of DMSO wells; GFP response vs DMSO, % at 10 µM; 320,000 tested, 0.02% active;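 active = GFP response relative to DMSO above a set limit, near screen average plus 3 SD, cut at about 150% in these data; inconclusive = fewer than 70 cells counted for the yeast strain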;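 also: median GFP channel fluorescence of the gated AGP1 strain per well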
RPL19A TOR yeast = alters RPL19A-GFP fluorescence in TOR pathway yeast screen; S. cerevisiae RPL19A-GFP strain, flow cytometry, 3 h; active compounds read low; percent response vs DMSO, % at 10 µM; 330,000 tested, 0.3% active;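 active = percent response vs DMSO below 50%; inconclusive = fewer than 70 events counted for the yeast strain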;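 also: median channel GFP fluorescence of the barcoded RPL19A-GFP strain; ratio of sample median GFP to plate DMSO average so 100% = DMSO; lower means less RPL19A-GFP as with rapamycin TOR inhibition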
CIT2-GFP yeast = alters CIT2-GFP fluorescence in TOR pathway yeast screen; GFP response vs DMSO, % at 10 µM; S. cerevisiae CIT2-GFP strain, flow cytometry, 3 h; 100 means same as DMSO wells; AID 2029; 320,000 tested, 0.065% active;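 active = GFP response relative to DMSO above a set limit, near the screen mean plus 3 SD, cut at about 150% in these data; inconclusive = Fewer than 70 cells measured for a yeast strain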;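 also: ratio of well median GFP fluorescence to mean of DMSO wells on the plate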
MEP2 TOR yeast = alters MEP2-GFP fluorescence in TOR pathway yeast screen. S. cerevisiae MEP2-GFP strain, flow cytometry GFP, 3 h; 100% = DMSO control level. AID 2016. GFP response vs DMSO, % at 10 µM. 330,000 tested, 0.51% active;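 active = GFP response versus DMSO above a set limit, roughly screen mean plus 3 SD, cut at about 180% in these data; inconclusive = fewer than 70 cells counted for a yeast strain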;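 also: median GFP fluorescence of the barcode-gated MEP2-GFP cells per well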
Cmpd fluor yeast = counter-screen for efflux pump inhibitors: compound fluorescence; shares compounds with Efflux pump inh; S. cerevisiae AD/pABC3, flow cytometry; fluorescence ratio to DMSO, % at 10 µM; 1,700 tested, 4% active; AID 588517;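 active = fluorescence ratio to DMSO above its plate's cutoff, the plate mean ratio plus 5 SD, cut at about 210% in these data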;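 also: unstained yeast with no Nile Red so the signal is compound autofluorescence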
Mdr1 pump inh = inhibitors of Candida albicans Mdr1 efflux pump | shares compounds with Efflux pump inh | S. cerevisiae AD/CaMDR1, Nile Red efflux, flow cytometry | inhibition, % at 10 µM | 1,700 tested, 1% active | AID 588518; in the data active = inhibition above about 26%;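 also: 0% = DMSO vehicle and 100% = reference inhibitor; higher means more Nile Red retained so more efflux inhibition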
CaCdr2 efflux inh = inhibitors of Candida albicans Cdr2 efflux pump; shares compounds with Efflux pump inh; S. cerevisiae AD/CaCDR2, Nile Red retention, flow cytometry; Nile Red retention ratio vs DMSO, % at 10 µM; 1,700 tested, 4% active; AID 588520; in the data active = Nile Red retention ratio vs DMSO above about 190%;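 also: higher ratio means more blocking of Cdr2 efflux of the dye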
CaCdr1 efflux inh = inhibitors of Candida albicans Cdr1 efflux pump; inhibition, % at 10 µM; 1,700 tested, 1% active; S. cerevisiae AD/CaCDR1, Nile Red efflux, flow cytometry; shares compounds with Efflux pump inh;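 active = inhibition above the screen-wide mean plus twice its standard deviation, cut at about 32% in these data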
Active calls of the source: *; i = inactive; u = inconclusive; x = no result shown; + = active, no number; [ ] = dose if it differs, or a comment.

SMILES	Efflux pump inh	LAP4-GFP MLPCN	AGP1-GFP MLPCN	RPL19A TOR yeast	CIT2-GFP yeast	MEP2 TOR yeast	Cmpd fluor yeast	Mdr1 pump inh	CaCdr2 efflux inh	CaCdr1 efflux inh
O=C(NCc1ccncc1)C(=O)NCC1OCCCN1S(=O)(=O)c1ccc(F)cc1 (stereo not given)	0	105	101	91	88	95	x	x	x	x
CC1CN(S(=O)(=O)c2cc(C(=O)N3CCCCC3C)ccc2Cl)CC(C)O1 (stereo not given)	0	97	91	96	87	93	x	x	x	x
O=C(COC(=O)/C=C/c1cccc(C(F)(F)F)c1)Nc1ccc(Cl)cn1	0.6*	105	100	100	90	98	102	0	92	0
Cc1ncc([N+](=O)[O-])n1CC(=O)Nc1cc(Cl)ccc1Cl	0	92	102	103	100	100	x	x	x	x
NCC12CC3CC(C1)CC(c1ccc(Cl)cc1)(C3)C2	0	109	101	109	102	102	x	x	x	x
O=C(CCl)N(Cc1cc(=O)[nH]c2ccccc12)c1ccccc1	0	90	89	99	95	99	x	x	x	x
CCN(CC)S(=O)(=O)c1ccc(C(=O)OCC(=O)NCCN2C(=O)CSC2=O)cc1	0	100	111	104	101	100	109	0	112	0
Cc1c(NC(=O)CSc2ncnc3ccccc23)c(=O)n(-c2ccccc2)n1C	1.0*	102	106	100	95	112	95	0	91	0
COc1ccccc1CN1CC(C(=O)NCCc2ccc(C)o2)CCC1=O (stereo not given)	0	104	104	100	105	109	x	x	x	x
Cc1noc(C)c1NC(=O)N(C)C[C@H]1Oc2ccc(NC(=O)C3CC3)cc2C(=O)N([C@H](C)CO)C[C@@H]1C	0	78	83	96	92	89	x	x	x	x
Cn1c(Cc2ccccc2)nnc1SCC(=O)Nc1ccc2c(c1)OCCO2	0	94	94	94	100	95	x	x	x	x
CCCCC(O)(c1ccc(F)cc1)C(CN1CCOCC1)c1ccc(Cl)cc1 (stereo not given)	0	94	94	105	102	115	x	x	x	x
CSc1cc(N2CCOCC2)nc(-c2ccccc2Cl)n1	1	120	102	104	92	109	91	0	103	0
COC(=O)c1ccc(C2OCC(C)(C)CO2)cc1	1.1*	86	82	89	66	100	93	0	101	0
O=C(NCCCN1CCCC1=O)c1cccnc1	5.9*	100	103	104	105	103	95	0	91	0
NC(=O)c1nsc(C(=O)N(c2ccccc2)C(C(=O)NCc2ccc(F)cc2)c2ccco2)c1N (stereo not given)	0.5*	101	99	107	103	106	102	0	112	0
O=C(/C=C/c1ccccc1Cl)NCCc1ccccc1	3.3*	111	97	97	79	102	102	0	112	0
O=C(Nc1ccc([N+](=O)[O-])cc1)c1cc2ccccc2nc1Cl	0	79	95	110	111	103	x	x	x	x
CN1C(=O)C(O)(C2CCCCCC2=O)c2ccccc21 (stereo not given)	0	103	98	96	97	97	x	x	x	x
O=C(O)CCS(=O)(=O)c1nc(-c2cccs2)cc(C(F)(F)F)n1	0	92	102	92	101	98	x	x	x	x
COc1ccccc1C1CCN(Cc2c(C)[nH]c3ccccc23)CC1	0.9*	152*	115	110	150	201*	108	0	96	0
CN(C)c1cc(-c2ccc(Br)cc2)oc(=O)c1Cl	0	107	86	100	93	104	x	x	x	x
CCn1c(CSc2nnc3ccccn23)nc2cc(C(=O)O)ccc21	0	94	93	101	84	92	x	x	x	x
CCCSc1cc(N2CCCC2)nc(-c2ccccc2)n1	0	85	88	88	83	91	+	1	127	0
O=C(CC1C[C@H](C(=O)N2CCOCC2)[C@@]2(CCC3CCCC3)c3[nH]c4ccccc4c3CCN2C1=O)NCCN1CCOCC1 (stereo not given in full)	0	94	102	98	100	98	x	x	x	x
SMILES	Efflux pump inh	LAP4-GFP MLPCN	AGP1-GFP MLPCN	RPL19A TOR yeast	CIT2-GFP yeast	MEP2 TOR yeast	Cmpd fluor yeast	Mdr1 pump inh	CaCdr2 efflux inh	CaCdr1 efflux inh
COC(=O)c1ccc(N2CCN(C)CC2)c(NC(=O)c2ccc(Br)o2)c1	0	108	102	101	120	105	x	x	x	x
COc1ccc(C2N=C(Nc3ccc(C)cc3)Nc3nc(C)cc(=O)n32)cc1 (stereo not given)	0.4*	99	103	101	98	108	99	0	97	0
O=C(COc1ccccc1[N+](=O)[O-])Nc1cccnc1	0	99	106	100	112	100	x	x	x	x
COc1cc(OC)c(-c2noc(C(=O)OC(C)(C)C)c2C(=O)OC(C)(C)C)c(OC)c1	1.2*	89	99	105	98	101	97	0	93	0
COc1cc(/C=C(\C#N)c2nc3ccccc3n2C)cc(OC)c1O	1.0*	95	102	97	105	101	100	0	108	0
CC(C)c1ccc(S(=O)(=O)N2CCN(C(=O)c3ccncc3)CC2)cc1	0	112	107	102	103	105	x	x	x	x
CCN(Cc1ccccc1)C(=O)CN1C(=O)NC(CC)(c2ccc(F)cc2)C1=O (stereo not given)	0	89	96	102	94	98	x	x	x	x
COC(=O)Cn1c(CN2CCOCC2)nc2c1c(=O)[nH]c(=O)n2C	1.2*	104	100	103	96	104	108	0	104	0
CC(Oc1ccc([N+](=O)[O-])cc1Cl)C(=O)Nc1ccc(C(N)=O)cc1 (stereo not given)	2.3*	102	103	102	108	111	103	0	91	0
CCc1nc(NCCO)c(C#N)c2c1CSC(C)(C)C2	0	105	101	106	82	101	x	x	x	x
